# Measured values published in article PMC7862700, “An all-to-all approach to the identification of sequence-specific readers for epigenetic DNA modifications on cytosine”.
# How the values were obtained:
# Assay in all cases: DAPPL (digital affinity profiling via proximity ligation, sequencing); 10 mM Tris-HCl pH 7.5, 50 mM NaCl, 1 mM DTT, 4% glycerol, room temperature, 30 min; GST-TFs on glutathione beads, 16-mer random dsDNA library, 0.1% formaldehyde crosslink after washing; high values mean tight binding
# Settings in all cases: protein: recombinant; tags: N-terminal GST; dsDNA, one strand shown
# FLI1 = target: T1, FLI1 (Homo sapiens, UniProt Q01543 1-452)
# T1 sequence: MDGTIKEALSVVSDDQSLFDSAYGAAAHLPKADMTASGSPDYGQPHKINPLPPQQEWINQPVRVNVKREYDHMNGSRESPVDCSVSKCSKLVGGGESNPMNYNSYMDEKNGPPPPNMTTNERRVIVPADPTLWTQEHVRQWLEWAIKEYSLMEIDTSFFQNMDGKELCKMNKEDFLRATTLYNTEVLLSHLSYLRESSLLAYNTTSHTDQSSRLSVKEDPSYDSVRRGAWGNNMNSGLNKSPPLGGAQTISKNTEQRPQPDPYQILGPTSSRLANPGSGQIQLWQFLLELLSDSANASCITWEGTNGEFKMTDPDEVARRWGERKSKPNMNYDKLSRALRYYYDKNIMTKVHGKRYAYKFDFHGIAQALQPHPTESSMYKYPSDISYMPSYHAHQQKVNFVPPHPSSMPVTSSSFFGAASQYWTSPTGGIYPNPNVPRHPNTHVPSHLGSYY
# Method in brief: (§1)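 The binding signal reported is, for every hexamer, its read frequency for a factor over its read frequency for the tag-only sample. Reads came from pools of yeast-expressed, GST-fused human transcription factors on glutathione beads, barcoded with DNA and mixed with that sample, which were incubated with 200 nmole of a random double-stranded 16-mer DNA library in Tris/NaCl/DTT/glycerol buffer at room temperature for 30 min. After washing, the pools were crosslinked with 0.1% formaldehyde, proximity-ligated with BsaI/T4 ligase for 1 h at 37 °C, PCR-amplified and sequenced on an Illumina NextSeq500.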
# GABPA = target: T2, GABPA (Homo sapiens, UniProt Q06546 1-454)
# T2 sequence: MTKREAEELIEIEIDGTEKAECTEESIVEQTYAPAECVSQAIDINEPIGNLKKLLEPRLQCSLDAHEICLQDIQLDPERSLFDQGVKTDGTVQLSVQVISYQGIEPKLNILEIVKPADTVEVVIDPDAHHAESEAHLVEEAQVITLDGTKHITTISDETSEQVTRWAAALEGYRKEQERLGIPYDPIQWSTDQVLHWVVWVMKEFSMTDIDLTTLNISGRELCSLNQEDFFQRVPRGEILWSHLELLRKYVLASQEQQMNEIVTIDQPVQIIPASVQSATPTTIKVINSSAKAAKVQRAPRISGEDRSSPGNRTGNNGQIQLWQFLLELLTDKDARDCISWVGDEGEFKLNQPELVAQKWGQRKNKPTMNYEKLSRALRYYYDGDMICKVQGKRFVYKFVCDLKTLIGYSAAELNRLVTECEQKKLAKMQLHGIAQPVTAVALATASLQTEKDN
# Method in brief: as §1
# ERG = target: T3, ERG (Homo sapiens, UniProt P11308 1-479)
# T3 sequence: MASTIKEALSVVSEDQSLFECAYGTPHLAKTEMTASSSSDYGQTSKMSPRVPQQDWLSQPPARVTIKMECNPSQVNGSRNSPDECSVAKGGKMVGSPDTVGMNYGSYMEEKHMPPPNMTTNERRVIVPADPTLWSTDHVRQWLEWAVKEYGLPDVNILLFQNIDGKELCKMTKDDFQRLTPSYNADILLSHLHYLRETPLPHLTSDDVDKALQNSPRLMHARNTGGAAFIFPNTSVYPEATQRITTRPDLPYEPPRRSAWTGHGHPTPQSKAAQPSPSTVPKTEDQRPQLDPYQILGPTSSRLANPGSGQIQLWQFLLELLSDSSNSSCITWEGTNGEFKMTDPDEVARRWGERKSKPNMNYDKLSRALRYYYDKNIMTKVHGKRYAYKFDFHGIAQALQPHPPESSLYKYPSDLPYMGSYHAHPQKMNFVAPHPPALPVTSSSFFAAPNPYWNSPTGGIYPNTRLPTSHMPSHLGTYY
# Method in brief: as §1
# ELF1 = ELF1 (Homo sapiens, UniProt P32519 1-619)
# Sequence of ELF1 (P32519 whole entry): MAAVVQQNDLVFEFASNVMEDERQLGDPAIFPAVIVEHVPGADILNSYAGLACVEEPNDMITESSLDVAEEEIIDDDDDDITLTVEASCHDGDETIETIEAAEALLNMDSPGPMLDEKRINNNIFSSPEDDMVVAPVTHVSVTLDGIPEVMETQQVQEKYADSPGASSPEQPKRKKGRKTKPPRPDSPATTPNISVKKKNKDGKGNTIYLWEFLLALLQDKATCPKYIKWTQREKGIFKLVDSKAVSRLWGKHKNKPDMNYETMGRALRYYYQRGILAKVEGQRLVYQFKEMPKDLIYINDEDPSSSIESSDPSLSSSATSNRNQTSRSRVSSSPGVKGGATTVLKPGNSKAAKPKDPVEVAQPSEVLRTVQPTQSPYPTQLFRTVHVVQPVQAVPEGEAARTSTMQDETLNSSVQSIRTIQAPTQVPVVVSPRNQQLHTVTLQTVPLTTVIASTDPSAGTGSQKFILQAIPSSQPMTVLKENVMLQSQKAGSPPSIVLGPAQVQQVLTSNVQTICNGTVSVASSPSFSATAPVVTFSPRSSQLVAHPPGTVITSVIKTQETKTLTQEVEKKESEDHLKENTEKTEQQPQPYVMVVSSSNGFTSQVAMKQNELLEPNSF
# Method in brief: as §1
# EHF = target: T4, EHF (Homo sapiens, UniProt Q9NZC4 1-300)
# T4 sequence: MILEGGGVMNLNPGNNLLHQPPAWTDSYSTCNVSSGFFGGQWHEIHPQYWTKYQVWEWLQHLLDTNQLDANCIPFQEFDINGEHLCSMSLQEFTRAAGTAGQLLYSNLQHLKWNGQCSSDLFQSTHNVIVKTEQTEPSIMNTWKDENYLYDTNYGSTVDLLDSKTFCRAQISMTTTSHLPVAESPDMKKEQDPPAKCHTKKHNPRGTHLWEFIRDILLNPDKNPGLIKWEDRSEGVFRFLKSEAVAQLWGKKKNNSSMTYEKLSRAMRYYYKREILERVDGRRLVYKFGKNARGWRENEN
# Method in brief: as §1
# SPI1 = SPI1 (Homo sapiens, UniProt P17947 1-270)
# Method in brief: as §1
# SPIB = SPIB (Homo sapiens, UniProt Q01892 1-262)
# Sequence of SPIB (Q01892 whole entry): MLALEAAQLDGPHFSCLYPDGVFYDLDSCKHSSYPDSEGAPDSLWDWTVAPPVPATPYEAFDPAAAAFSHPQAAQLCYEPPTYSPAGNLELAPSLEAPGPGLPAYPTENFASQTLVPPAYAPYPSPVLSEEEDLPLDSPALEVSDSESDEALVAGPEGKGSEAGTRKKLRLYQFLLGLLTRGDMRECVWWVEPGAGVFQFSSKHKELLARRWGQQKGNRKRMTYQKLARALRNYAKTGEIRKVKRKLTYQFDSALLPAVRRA
# Method in brief: as §1
# ELK3 = target: T5, ELK3 (Homo sapiens, UniProt P41970 1-407)
# T5 sequence: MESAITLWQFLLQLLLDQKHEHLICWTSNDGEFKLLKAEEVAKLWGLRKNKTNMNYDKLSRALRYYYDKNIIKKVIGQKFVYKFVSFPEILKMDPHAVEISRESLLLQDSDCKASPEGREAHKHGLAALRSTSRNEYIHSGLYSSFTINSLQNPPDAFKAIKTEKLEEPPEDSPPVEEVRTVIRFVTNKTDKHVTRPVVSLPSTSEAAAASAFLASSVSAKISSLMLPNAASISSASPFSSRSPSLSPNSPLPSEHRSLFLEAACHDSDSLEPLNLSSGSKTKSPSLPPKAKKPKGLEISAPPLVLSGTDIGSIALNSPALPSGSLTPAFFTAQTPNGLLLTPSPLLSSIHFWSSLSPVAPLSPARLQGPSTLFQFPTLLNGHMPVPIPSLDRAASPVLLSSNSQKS
# Method in brief: as §1
# FEV = target: T6, FEV (Homo sapiens, UniProt Q99581 1-238)
# T6 sequence: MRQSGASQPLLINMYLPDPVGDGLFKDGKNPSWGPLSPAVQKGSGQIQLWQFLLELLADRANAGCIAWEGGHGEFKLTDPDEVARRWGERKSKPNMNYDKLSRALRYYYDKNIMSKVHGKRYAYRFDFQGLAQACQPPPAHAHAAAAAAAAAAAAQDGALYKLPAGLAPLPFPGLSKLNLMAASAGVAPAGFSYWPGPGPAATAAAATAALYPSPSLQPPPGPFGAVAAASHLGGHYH
# Method in brief: as §1
# ETV5 = ETV5 (Homo sapiens, UniProt P41161 1-510)
# Sequence of ETV5 (P41161 whole entry): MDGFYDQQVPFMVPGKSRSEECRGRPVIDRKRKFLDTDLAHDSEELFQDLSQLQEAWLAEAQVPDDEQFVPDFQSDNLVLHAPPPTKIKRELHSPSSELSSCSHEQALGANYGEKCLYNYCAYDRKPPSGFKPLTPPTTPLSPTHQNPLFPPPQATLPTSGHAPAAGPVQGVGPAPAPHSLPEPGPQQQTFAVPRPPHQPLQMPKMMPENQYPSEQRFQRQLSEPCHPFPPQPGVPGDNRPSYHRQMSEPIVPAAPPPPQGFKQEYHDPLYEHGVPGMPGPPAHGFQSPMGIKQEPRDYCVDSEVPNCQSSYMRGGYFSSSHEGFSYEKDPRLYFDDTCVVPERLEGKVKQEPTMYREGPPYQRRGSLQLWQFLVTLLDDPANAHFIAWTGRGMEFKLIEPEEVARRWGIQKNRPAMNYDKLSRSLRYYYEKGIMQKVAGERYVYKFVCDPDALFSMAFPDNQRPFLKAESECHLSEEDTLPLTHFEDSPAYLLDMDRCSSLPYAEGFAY
# Method in brief: as §1
# SPIC = target: T7, SPIC (Homo sapiens, UniProt Q8N5J4 1-248)
# T7 sequence: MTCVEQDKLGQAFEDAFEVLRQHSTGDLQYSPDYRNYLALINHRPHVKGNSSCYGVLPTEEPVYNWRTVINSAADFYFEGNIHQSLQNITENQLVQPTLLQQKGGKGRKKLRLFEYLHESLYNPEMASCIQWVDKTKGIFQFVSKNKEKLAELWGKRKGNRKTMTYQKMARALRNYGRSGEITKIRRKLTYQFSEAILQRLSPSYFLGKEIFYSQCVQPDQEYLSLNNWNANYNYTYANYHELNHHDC
# Method in brief: as §1
# ELF4 = ELF4 (Homo sapiens, UniProt Q99607 1-663)
# Sequence of ELF4 (Q99607 whole entry): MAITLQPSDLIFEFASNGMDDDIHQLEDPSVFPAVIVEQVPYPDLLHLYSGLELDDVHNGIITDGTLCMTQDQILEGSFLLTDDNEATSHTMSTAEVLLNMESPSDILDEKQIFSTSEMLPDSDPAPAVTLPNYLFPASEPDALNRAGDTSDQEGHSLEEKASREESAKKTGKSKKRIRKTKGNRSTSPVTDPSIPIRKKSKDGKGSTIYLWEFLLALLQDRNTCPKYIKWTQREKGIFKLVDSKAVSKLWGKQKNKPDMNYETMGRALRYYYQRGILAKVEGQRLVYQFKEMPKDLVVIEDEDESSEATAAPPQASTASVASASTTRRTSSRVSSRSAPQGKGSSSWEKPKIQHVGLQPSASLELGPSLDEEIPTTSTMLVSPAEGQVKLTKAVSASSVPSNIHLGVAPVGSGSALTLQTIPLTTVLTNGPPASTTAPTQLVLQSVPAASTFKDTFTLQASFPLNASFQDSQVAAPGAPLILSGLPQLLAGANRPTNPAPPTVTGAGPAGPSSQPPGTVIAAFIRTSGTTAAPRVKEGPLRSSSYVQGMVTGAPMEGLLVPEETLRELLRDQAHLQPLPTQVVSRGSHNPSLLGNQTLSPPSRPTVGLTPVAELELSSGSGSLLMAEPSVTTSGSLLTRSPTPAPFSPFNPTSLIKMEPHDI
# Method in brief: as §1
# ETV1 = ETV1 (Homo sapiens, UniProt P50549 1-477)
# Sequence of ETV1 (P50549 whole entry): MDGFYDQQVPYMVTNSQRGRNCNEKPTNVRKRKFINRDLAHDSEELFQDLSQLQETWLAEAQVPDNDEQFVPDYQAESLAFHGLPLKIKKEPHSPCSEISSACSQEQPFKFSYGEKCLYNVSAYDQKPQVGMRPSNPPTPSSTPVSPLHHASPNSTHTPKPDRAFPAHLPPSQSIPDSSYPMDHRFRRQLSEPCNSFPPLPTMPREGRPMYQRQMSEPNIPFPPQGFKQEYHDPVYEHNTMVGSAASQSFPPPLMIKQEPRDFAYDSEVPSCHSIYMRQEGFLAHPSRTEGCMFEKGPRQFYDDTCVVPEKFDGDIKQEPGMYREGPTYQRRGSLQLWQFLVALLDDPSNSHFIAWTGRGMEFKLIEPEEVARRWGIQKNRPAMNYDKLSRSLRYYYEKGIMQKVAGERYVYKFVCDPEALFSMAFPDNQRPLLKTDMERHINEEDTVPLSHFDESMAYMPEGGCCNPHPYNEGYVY
# Method in brief: as §1
# ERF = target: T8, ERF (Homo sapiens, UniProt P50548 1-548)
# T8 sequence: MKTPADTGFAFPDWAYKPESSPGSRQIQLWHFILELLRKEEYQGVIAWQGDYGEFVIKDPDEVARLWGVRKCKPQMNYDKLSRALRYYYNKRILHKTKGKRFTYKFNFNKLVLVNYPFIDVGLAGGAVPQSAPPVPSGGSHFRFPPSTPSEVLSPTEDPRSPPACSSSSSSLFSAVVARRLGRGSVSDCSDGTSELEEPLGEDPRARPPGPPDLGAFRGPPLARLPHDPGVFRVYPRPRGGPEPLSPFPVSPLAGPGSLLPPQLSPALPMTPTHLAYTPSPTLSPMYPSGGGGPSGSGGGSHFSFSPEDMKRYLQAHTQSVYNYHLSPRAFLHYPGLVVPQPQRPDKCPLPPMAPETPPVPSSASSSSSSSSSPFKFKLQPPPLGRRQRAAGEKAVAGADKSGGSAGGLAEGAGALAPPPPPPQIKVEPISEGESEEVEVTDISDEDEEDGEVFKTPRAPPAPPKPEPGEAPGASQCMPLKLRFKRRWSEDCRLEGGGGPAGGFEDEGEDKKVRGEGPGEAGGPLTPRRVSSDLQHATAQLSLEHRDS
# Method in brief: as §1
# ETV3L = target: T9, ETV3L (Homo sapiens, UniProt Q6ZN32 1-361)
# T9 sequence: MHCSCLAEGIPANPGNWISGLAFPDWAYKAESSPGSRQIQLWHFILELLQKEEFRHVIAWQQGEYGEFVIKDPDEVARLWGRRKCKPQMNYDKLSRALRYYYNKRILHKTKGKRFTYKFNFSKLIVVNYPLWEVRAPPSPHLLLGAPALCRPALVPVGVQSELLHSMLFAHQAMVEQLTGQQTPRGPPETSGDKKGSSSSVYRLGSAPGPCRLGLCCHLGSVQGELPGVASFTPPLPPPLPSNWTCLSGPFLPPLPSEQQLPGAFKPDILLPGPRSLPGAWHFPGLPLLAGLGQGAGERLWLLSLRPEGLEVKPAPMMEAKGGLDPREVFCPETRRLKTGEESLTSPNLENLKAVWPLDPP
# Method in brief: as §1
# ETS2 = target: T10, ETS2 (Homo sapiens, UniProt P15036 1-469)
# T10 sequence: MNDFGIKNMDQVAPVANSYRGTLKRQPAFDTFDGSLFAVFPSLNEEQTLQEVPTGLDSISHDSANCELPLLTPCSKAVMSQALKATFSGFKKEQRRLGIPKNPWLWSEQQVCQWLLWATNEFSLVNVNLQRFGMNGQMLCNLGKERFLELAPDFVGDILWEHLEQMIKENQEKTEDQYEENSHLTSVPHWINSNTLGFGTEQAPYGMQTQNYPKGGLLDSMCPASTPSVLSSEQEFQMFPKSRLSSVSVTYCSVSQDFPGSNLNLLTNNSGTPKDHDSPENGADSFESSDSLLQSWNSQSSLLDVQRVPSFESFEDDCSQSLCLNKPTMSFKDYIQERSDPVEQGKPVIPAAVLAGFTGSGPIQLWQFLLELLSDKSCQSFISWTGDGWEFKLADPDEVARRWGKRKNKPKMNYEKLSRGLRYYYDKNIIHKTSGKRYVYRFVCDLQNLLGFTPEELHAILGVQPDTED
# Method in brief: as §1
# SPDEF = target: T11, SPDEF (Homo sapiens, UniProt O95238 1-335)
# T11 sequence: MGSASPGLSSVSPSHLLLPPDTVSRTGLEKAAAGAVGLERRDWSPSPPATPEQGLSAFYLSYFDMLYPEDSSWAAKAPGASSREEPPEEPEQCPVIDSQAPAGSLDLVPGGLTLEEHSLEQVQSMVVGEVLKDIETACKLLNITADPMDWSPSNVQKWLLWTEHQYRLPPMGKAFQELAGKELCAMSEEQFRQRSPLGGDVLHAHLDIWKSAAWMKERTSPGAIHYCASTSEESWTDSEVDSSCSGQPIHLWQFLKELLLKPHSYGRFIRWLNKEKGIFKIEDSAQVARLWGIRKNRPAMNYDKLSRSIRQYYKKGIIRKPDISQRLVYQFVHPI
# Method in brief: as §1
# ETV3 = target: T12, ETV3 (Homo sapiens, UniProt P41162-2 1-143)
# T12 sequence: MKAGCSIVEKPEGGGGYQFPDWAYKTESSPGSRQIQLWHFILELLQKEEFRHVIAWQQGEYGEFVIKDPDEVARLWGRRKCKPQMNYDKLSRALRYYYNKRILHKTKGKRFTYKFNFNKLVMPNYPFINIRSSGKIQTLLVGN
# Method in brief: as §1
# ETV6 = ETV6 (Homo sapiens, UniProt P41212 1-452)
# Sequence of ETV6 (P41212 whole entry): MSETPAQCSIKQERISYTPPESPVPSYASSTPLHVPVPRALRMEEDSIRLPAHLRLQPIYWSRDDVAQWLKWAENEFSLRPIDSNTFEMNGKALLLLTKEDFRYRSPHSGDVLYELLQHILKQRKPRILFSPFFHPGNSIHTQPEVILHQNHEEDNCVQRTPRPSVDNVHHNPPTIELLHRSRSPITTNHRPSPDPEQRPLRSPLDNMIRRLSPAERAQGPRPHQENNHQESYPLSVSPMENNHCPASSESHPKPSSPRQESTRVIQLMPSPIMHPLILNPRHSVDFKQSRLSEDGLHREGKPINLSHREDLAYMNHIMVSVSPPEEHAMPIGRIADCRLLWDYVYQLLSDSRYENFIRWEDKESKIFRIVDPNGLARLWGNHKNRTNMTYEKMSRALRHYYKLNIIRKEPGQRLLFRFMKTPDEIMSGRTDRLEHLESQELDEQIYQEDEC
# Method in brief: as §1
sequence,measurement,setting,value
GGTTTT,binding signal,FLI1,"1.22 fold enrichment (6-mer frequency, TF over GST control)"
same,binding signal,GABPA,"1.2 fold enrichment (6-mer frequency, TF over GST control)"
same,binding signal,ERG,"1.1 fold enrichment (6-mer frequency, TF over GST control)"
same,binding signal,ELF1,"1.11 fold enrichment (6-mer frequency, TF over GST control)"
same,binding signal,EHF,"1.08 fold enrichment (6-mer frequency, TF over GST control)"
same,binding signal,SPI1,"1.24 fold enrichment (6-mer frequency, TF over GST control)"
same,binding signal,SPIB,"1.05 fold enrichment (6-mer frequency, TF over GST control)"
same,binding signal,ELK3,"1.04 fold enrichment (6-mer frequency, TF over GST control)"
same,binding signal,FEV,"1.13 fold enrichment (6-mer frequency, TF over GST control)"
same,binding signal,ETV5,"1.11 fold enrichment (6-mer frequency, TF over GST control)"
same,binding signal,SPIC,"1.04 fold enrichment (6-mer frequency, TF over GST control)"
same,binding signal,ELF4,"1.15 fold enrichment (6-mer frequency, TF over GST control)"
same,binding signal,ETV1,"1.15 fold enrichment (6-mer frequency, TF over GST control)"
same,binding signal,ERF,"1.24 fold enrichment (6-mer frequency, TF over GST control)"
same,binding signal,ETV3L,"1.08 fold enrichment (6-mer frequency, TF over GST control)"
same,binding signal,ETS2,"1.1 fold enrichment (6-mer frequency, TF over GST control)"
same,binding signal,SPDEF,"1.07 fold enrichment (6-mer frequency, TF over GST control)"
same,binding signal,ETV3,"1.14 fold enrichment (6-mer frequency, TF over GST control)"
same,binding signal,ETV6,"1.05 fold enrichment (6-mer frequency, TF over GST control)"
